Calls of active or inactive are those of the source. Calls come from the whole dose curve; as a rule, active = well fitted cell-killing curve with a large enough effect; inconclusive = small, poorly fitted or top-dose-only effect; inactive = flat fitted curve, though single readings scatter. Peptide text beside a SMILES is read from it.

Experimental findings from PubChem BioAssay (NCATS) are described below.
Potency is the fitted concentration of half-maximal effect.

A short description of this experiment: MultiTox-Fluor Cytotoxicity Assay - LYMP1-003 - Live Cells (AID 962).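 For activity change, negative = fewer live cells: 0% = DMSO only and full loss = 92 µM tetraoctylammonium bromide; cytotoxic hits lower the live-cell protease signal.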 The conditions noted are these: LYMP1-003 lymphoblastoid cells, MultiTox-Fluor live-cell protease fluorescence; series mostly up to 92.2 µM; activity change, negative = fewer live cells: at the top concentration. An excerpt:
NIH Chemical Genomics Center [NCGC]
NIH Molecular Libraries Screening Centers Network [MLSCN]
National Institutes of Environmental Health Sciences [NIEHS]
National Toxicology Program [NTP]
We have developed a 1536-well cell-based assay for quantitative high throughput screening (qHTS) against a number of cell lines to determine in vitro cytotoxicity of small molecules. This particular assay uses a human lymphoblastoid cell line (LYMP1-003) purchased from Coriell Institute.
NCGC Assay Protocol Summary:
The MultiTox-Fluor Cytotoxicity Assay (Promega) is a homogeneous method to simultaneously measure the relative number of live and dead cells in culture by detecting changes in cell membrane integrity. There are two fluorogenic peptide substrates in the assay reagent. Viable cells are determined when the cell-permeant substrate (GF-AFC) enters the cell and is cleaved by protease from live cells resulting in liberated fluorophore. This live-cell protease activity restricted to viable cells is proportional to cell number. The dead cells are determined by using fluorogenic cell-impermeant peptide substrate (bis-AAF-R110) which cleaved by dead cell proteases leaking from damaged cell membrane.
Using the MultiTox-Fluor Cytotoxicity Assay, the relative number of live cells was measured in the lymphoblastoid cell line with complete culture medium following compound treatment for 16 hours. The assay was performed in opaque black Kalypsys 1536-well plates. In the screen, tetraoctylammonium bromide was used as positive control. Library compounds were measured for their ability to cause acute toxicity in the cell line, as reflected by a decrease in live cell protease activity, in a concentration-dependent manner. […] AC50 values were determined from concentration-response data modeled with the standard Hill equation.
qHTS protocol for MultiTox-Fluor Cytotoxicity assay
[Step] [Parameter] [Value] [Description]
1. Reagent; 5 uL; 2500 lymphoblastoid cells/well
2. Time; 5 hr; 37 C incubation
4. Controls; 23 nL; Tetraoctylammonium bromide 6.4pM to 92 uM
5. Time; 16 hr; 37 C incubation
6. Reagent; 5 uL; MuliTox-Fluor Assay reagent
7. Time; 60 min; Room Temperature
8. Detection; live-cell fluorescence (Ex/Em=405/510); EnVision plate reader
Keywords: cell viability, cytotoxicity, lymphoblastoid cell line, fluorescence, NTPHTS, NTPHTS_NCGC, NIEHS, EPA, DSSTox, MLSMR, MLSCN, NIH Roadmap, qHTS, NCGC
Consider `CS(=O)(=O)OCCCCOS(C)(=O)=O`, for which the Potency entry was “inactive”.

For the compound `CN(C)c1ccc2nc3ccc(=[N+](C)C)cc-3sc2c1`, the Potency was 7.94 µM (active). As for `Cc1cc(O)c2c(c1)C(=O)c1cc(O)cc(O)c1C2=O`, the “activity change, negative = fewer live cells” value (“activity change” below) was -30.1% (inactive).

In the case of `CCCc1cc(=O)[nH]c(=S)[nH]1`, the “activity change” value is -2.48% (inactive). The same measure, in the same setting: next, `CCc1nc(N)nc(N)c1-c1ccc(Cl)cc1`: -0.282% (inactive). Still for that read-out and setting: next, `CC(=O)Nc1ccc(O)cc1`: 0.709% (inactive); `COc1c2occc2cc2ccc(=O)oc12`: 2.83% (inactive); `Nc1ccc(S(N)(=O)=O)cc1`: -6.07% (inactive).

With `NS(=O)(=O)c1cc(C(=O)O)c(NCc2ccco2)cc1Cl`, the “activity change” value was -4.51% (inactive). Take `c1ccc2[nH]c(-c3cscn3)nc2c1`: the “activity change” value is -5.62% (inactive). Still for that read-out and setting: next, `COC(=O)[C@H](Cc1ccccc1)NC(=O)[C@@H](N)CC(=O)O` (H-Asp-Phe-OMe): -2.67% (inactive); `CCCCC(CC)COC(=O)C(C#N)=C(c1ccccc1)c1ccccc1` (stereo not drawn): -3.33% (inactive).

In the case of `Cc1ccc(C)c(OCCCC(C)(C)C(=O)O)c1`, the “activity change” value is -2.62% (inactive).
